Compound activity as filed in PubChem.
Only some compounds are listed: those with a hit (about 3.2% of all), similar ones and a draw of the others.
DAGLB inh: DAGLB lipase inhibitors, primary screen, biochemical, fluorescence, HTS; Diacylglycerol lipase-beta (Homo sapiens), Q8NCG7; HEK293T DAGLB membrane lysate, EnzChek fluorogenic substrate; inhibition, % at 5.17 µM; 340,000 tested, 0.059% active; in the data active = inhibition above about 34%;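 also: 0% = enzyme with vehicle and 100% = wells lacking enzyme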
Target sequence (Q8NCG7 whole entry, looked up): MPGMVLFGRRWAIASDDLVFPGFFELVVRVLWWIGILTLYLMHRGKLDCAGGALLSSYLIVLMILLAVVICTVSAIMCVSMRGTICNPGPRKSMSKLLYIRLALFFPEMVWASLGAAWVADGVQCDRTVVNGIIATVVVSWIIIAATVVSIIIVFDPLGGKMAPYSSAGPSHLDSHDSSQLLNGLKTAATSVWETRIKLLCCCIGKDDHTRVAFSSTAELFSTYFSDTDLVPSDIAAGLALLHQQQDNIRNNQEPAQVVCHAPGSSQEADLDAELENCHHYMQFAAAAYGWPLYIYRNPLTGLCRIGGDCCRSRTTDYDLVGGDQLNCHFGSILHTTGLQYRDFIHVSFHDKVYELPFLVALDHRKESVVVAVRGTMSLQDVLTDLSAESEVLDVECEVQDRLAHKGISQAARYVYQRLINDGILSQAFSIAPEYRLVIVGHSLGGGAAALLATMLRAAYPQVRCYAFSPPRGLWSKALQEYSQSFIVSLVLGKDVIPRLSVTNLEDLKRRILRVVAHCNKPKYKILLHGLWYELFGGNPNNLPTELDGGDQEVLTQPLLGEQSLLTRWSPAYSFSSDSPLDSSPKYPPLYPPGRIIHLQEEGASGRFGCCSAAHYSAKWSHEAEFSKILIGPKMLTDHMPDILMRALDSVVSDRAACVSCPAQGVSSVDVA
MsrA inhibitor: bovine MsrA enzyme inhibitors, primary screen, biochemical, absorbance, HTS; purified bovine MsrA, absorbance read-out; 360,000 tested, 0.75% active; AID 651718, 2012; inhibition, % at 15.5 µM;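 also: 0% = vehicle wells with enzyme and 100% = reference inhibitor wells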
rCAG binder: binders of r(CAG) RNA repeats, primary screen, biochemical, fluorescence; inhibition, % at 3 µM; r(CAG) RNA repeat, TO-PRO-1 dye displacement fluorescence; 370,000 tested, 1.3% active;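 active = inhibition above the plate cutoff, the mean of all test compounds on that plate plus 3 SD, cut at about 35% in these data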;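 also: 0% = DMSO alone and 100% = 100 µM mitoxantrone as full dye displacement; higher means more dye released from RNA so lower well fluorescence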
bovine MsrA act: bovine MsrA enzyme activators, primary screen, biochemical, absorbance, HTS. purified bovine MsrA, absorbance read-out. activation, % at 10.6 µM. 360,000 tested, 0.3% active; in the data active = activation above about 7.5%;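 also: 0% = vehicle and 100% = reference activator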
DSG3 Ab inh: inhibitors of pemphigus antibody binding to DSG3, primary screen, biochemical, bead-based, flow cytometry, scFv-GFP. AID 588358, 2011. 310,000 tested, 0.48% active. DSG3-coupled beads, scFv-anti-DSG3-GFP binding; stronger effect = lower value. binding (percent of control), % at 10 µM. Desmoglein-3 (Homo sapiens), P32926;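 active = binding more than 3 SD below its plate's average and above zero; inconclusive = below that plate limit but binding exactly zero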;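 also: hits lower antibody fragment binding to DSG3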
NadD inh: inhibitors of S. aureus NadD, primary screen, biochemical, colorimetric, uHTS; Nicotinate-nucleotide adenylyltransferase NadD (Staphylococcus aureus N315); purified NadD enzyme, colorimetric absorbance read-out; inhibition, % at 20 µM; 360,000 tested, 0.78% active; AID 602399, 2012; in the data active = inhibition above about 26%
MsrA inh confirm: bovine MsrA inhibitors, retest, confirmation, biochemical, absorbance, HTS; purified bovine MsrA, absorbance read-out; shares compounds with MsrA inhibitor; AID 651822, 2012; inhibition, % at 15.5 µM; 2,300 tested, 41% active;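 also: coupled to thioredoxin reductase with NADPH and selenocystamine and DMSO as substrate; 0% = vehicle only and 100% = full effect of reference inhibitor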
Numbers without * were called inactive; ? = inconclusive; · = not tested or not shown. Rule as the data show it, unless noted: active = inhibition above about 4.5%; inactive = the rest.

SMILES	DAGLB inh	MsrA inhibitor	rCAG binder	bovine MsrA act	DSG3 Ab inh	NadD inh	MsrA inh confirm
O=c1oc2ccccc2c2[nH]ccc12	-1	1	1	-8	122	2	·
COc1ccccc1CCC(=O)Nc1ccc2c(c1)c(=O)n(C)n2-c1cccs1	·	0	4	-6	·	-7	·
N#CC1=C2Sc3ccccc3N2CCCC1=O	0	4	-1	-6	87	-2	·
CCOc1ccc2nc(S(=O)(=O)NC(=O)C3(C)CCN3C(=O)c3c(C)noc3C)sc2c1 (stereo unspecified)	·	0	10	-1	·	7	·
CC(c1nccs1)N(C)c1nc2nonc2nc1N(C)C (stereo unspecified)	-2	4.9*	1	-10	99	11	2
CC(=O)OC1COC(n2ccc3cc([N+](=O)[O-])ccc32)C(OC(C)=O)C1OC(C)=O (stereo unspecified)	-2	6.0*	-3	-4	109	-5	3
Cc1cccc(OCCCC(=O)Nc2ccc(S(=O)(=O)Nc3ncccn3)cc2)c1C	2	0	25	-4	98	9	·
O=C(O)CC/C(=C\c1ccc2c(c1)OCO2)c1nc2ccccc2s1	-1	2	18	-11	110	1	·
COc1ccc(C=NNC(=S)Nc2ccc(F)cc2)cc1OC	1	5.7*	7	-17	86	2	3
CC[N+](CC)(CC)CCOc1ccc(/C=C/c2ccccc2)cc1	8	0	8	1	106	5	·
CCOC(=O)c1ccc(C#Cc2ccc3c(c2)C(C)(C)CCS3)nc1	·	·	7	·	·	·	·
CC1=NN(c2nc(-c3ccc(C#N)cc3)cs2)C(=O)C1	·	2	20	·	·	·	·
C#CCN(C[C@@H]1[C@@H](OC(=O)NCc2ccc(OC)c(OC)c2)[C@@H](OC(=O)NCc2ccc(OC)c(OC)c2)CN(C(=O)OC(C)C)N1C(=O)OC(C)C)S(=O)(=O)c1ccc(C)cc1	-1	0	7	0	·	-10	·
Cc1csc2ncc(C(=O)NCc3ccccc3Cl)c(=O)n12	-1	1	2	-3	98	-2	·
CCOC(=O)N1CCN(C(=O)c2cccn3c(=O)c4sccc4nc23)CC1	0	5.7*	-5	-1	105	-7	4
COC(=O)C1CN(Cc2cn(Cc3ccc(OC)cc3)nn2)CCS(=O)(=O)N1Cc1ccc(C)cc1 (stereo unspecified)	·	·	1	·	·	·	·
CCOc1ncccc1C(=O)Nc1ccc2c(c1)OCO2	-5	5.0*	-2	-3	113	-5	5
Cc1c(C(=O)N2CCOCC2)sc(NC(=O)c2ccc3c(c2)OCO3)c1C#N	4	5.0*	4	-5	102	9	4
COc1cccc(NC(=O)C2CCCN2C(=O)Nc2cccc3c2OCO3)c1 (stereo unspecified)	·	·	5	·	·	·	·
COc1ccc(-c2cc(C(=O)N3CCC3)c3ccccc3n2)cc1OC	2	5.4*	0	-4	103	0	3
Cn1c(O)c(N=NC(=O)CNC(=O)c2cccnc2)c2ccccc21	1	4.7*	-2	-2	·	-5	2
CC(=O)c1cccc(Oc2cc(NN3CCCCC3)c([N+](=O)[O-])cc2[N+](=O)[O-])c1	-2	18*	-1	-4	101	-12	12*
COc1ccc(N2CSC3=C(C#N)C(c4cccs4)CC(=O)N3C2)cc1 (stereo unspecified)	2	0	1	-3	113	2	·
O=C(CNc1ccc2ccccc2c1)N/N=C/c1ccc(C(=O)O)cc1	0	2	22	-9	90	6	·
CSc1ccc(/C=C/C(=O)OCC(=O)NC(C)C)cc1	·	5.5*	3	-7	·	-1	3
SMILES	DAGLB inh	MsrA inhibitor	rCAG binder	bovine MsrA act	DSG3 Ab inh	NadD inh	MsrA inh confirm
O=c1[nH]c(/C=C\c2cccs2)nc(O)c1[N+](=O)[O-]	3	5.3*	3	-5	102	10	3
O=C(O)c1cccc(Cn2c(Cl)c(/C=N/NC(=O)c3ccco3)sc2=O)c1	-1	7.0*	10	-6	·	-2	7.4*
CCCCCCCCN1C(=O)[C@H](CC(=O)NCCCC)C[C@@]2(C(=O)OC)CC(C)(C)CC=C12	·	-1	4	·	·	·	·
O=C(N/N=C/c1ccc([N+](=O)[O-])cc1)c1cccs1	·	5.4*	3	-4	114	0	5.0*
COc1ccc(CN2CCC(C(=O)Nc3ccc(Oc4cccnc4)cc3)CC2)c(C)c1C	-2	0	-6	-3	107	-3	·
COc1ccc(S(=O)(=O)N(C)C[C@@H]2OCc3cnnn3CCCC(=O)N([C@H](C)CO)C[C@@H]2C)cc1	3	0	2	-2	118	4	·
COc1ccc(C=NNC(=O)c2cc(-c3ccc(C)c(C)c3)n[nH]2)cc1OCc1ccccc1	·	·	15	·	·	·	·
CN1CCN(CC(=O)Nc2ccccc2[N+](=O)[O-])CC1	1	0	0	-5	96	0	·
COC(=O)CNC(=O)CNC(=O)c1nn(-c2ccc(OC)c(OC)c2)c(=O)c2ccccc12	-2	1	-1	0	99	-4	·
C=CCn1c(SCC(=O)NC2CCCC2)nc2scc(-c3ccco3)c2c1=O	9	1	3	-3	95	25	·
CN(C)c1ccc(/C=N/NC(=O)c2ccco2)cc1	2	4.7*	1	-3	84	3	5.1*
Cc1ccc(/C=N/NC(=O)c2ccc3nc[nH]c3c2)s1	-1	7.3*	5	-3	95	-5	5.7*
CN(C)c1ccc(/C=N/NC(=O)c2cc(=O)[nH]c3ccccc23)cc1	-2	7.1*	4	-2	98	-2	5
COc1ccc(-c2cc3ccc(OC(C)C(=O)O)cc3oc2=O)cc1 (stereo unspecified)	0	5.7*	9	-7	120	2	4
COC(=O)[C@@H](CC(C)C)CP(=O)(OC)[C@@H](C)NC(=O)OCc1ccccc1 (stereo partly specified)	·	·	1	·	·	·	·
O=C(O)CCC(=O)Nc1ccc(/C=C/C(=O)C2CC2)cc1	2	7.3*	1	-6	99	1	3
N#C/C(=C/c1cccnc1)c1ccccc1	-2	6.5*	1	-3	121	-3	3
C=CCN1C(=O)/C(=C\c2ccc(OC(=O)c3ccco3)c(OC)c2)SC1=S	3	0	7	-1	97	-6	·
COc1cc(/C=N/NC(=S)Nc2cccc(C(=O)O)c2)cc(OC)c1OC	0	5.1*	11	-8	104	-5	4
